Results: PubChem BioAssay (Tox21)
Results filed as inconclusive are left out. Where a call stands in place of a potency, no number is given. Activity calls are given as the source filed them. Unless noted, the call rests on the fitted dose curve; in most records, active means well fitted curve in the direction sought with a large enough effect in the repeat runs; inconclusive means weak or mixed curves; inactive means no such curve, though single readings can be large; an effect the other way counts as inactive or inconclusive.

Target: Androgen receptor (Homo sapiens) (UniProt P10275)
Assay: qHTS assay to identify small molecule antagonists of the androgen receptor (AR) signaling pathway (AID 743035; active means well fitted inhibition curve with a large enough effect in the signal ratio in the repeat runs, not every such curve was filed as active; the % refers to the signal ratio)
Conditions: HEK293 AR-UAS-bla, R1881-stimulated, beta-lactamase FRET, 16 h; series mostly up to 58.5 µM
Outline: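 R1881 agonist challenge of a HEK293 UAS-beta-lactamase AR reporter line in the presence of compound (16 h, 37C); signal taken as FRET fluorescence after 2 h with LiveBLAzer B/G substrate at room temperature.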

Sequence of Androgen receptor (Homo sapiens) (P10275 whole entry, looked up): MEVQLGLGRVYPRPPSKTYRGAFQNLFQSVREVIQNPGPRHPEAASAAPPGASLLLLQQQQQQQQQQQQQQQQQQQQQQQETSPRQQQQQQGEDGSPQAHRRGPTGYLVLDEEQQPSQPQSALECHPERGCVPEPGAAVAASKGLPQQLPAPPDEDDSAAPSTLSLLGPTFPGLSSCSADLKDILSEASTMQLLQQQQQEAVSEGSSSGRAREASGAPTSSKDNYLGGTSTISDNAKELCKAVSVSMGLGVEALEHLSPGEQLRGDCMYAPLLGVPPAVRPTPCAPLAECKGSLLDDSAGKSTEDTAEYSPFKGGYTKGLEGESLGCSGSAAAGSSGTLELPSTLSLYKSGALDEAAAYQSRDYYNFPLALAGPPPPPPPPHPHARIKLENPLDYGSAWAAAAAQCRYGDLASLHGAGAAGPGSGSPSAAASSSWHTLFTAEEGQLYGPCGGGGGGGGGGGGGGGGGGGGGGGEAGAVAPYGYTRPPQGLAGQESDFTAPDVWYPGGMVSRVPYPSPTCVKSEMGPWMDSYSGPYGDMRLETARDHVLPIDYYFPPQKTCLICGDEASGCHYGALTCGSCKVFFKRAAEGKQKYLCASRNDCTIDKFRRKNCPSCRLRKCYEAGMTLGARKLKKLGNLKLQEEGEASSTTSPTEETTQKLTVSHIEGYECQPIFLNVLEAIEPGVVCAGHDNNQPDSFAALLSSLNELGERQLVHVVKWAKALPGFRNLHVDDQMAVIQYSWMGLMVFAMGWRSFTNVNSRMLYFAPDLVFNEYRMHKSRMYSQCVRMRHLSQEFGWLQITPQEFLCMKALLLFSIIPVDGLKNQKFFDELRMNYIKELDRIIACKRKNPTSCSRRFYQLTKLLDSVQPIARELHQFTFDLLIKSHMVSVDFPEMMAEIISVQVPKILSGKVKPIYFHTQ

SMILES	Potency
CCCCCCCCCCCCCOS(=O)(=O)O	inactive
O=C(O)CCC(=O)c1ccc(-c2ccccc2)cc1	inactive
CCC(CO)(CO)CO	inactive
O=C(Oc1ccccc1)c1ccc2ccccc2c1O	inactive
Cc1cn([C@H]2C[C@H](F)[C@@H](CO)O2)c(=O)[nH]c1=O	inactive

Target: Androgen receptor (Homo sapiens) (UniProt P10275)
Assay: qHTS assay to identify small molecule agonists of the androgen receptor (AR) signaling pathway (AID 743036; active means well fitted activation curve with a large enough effect in the signal ratio in the repeat runs, with a control signal flat, not every such curve was filed as active; the % refers to the signal ratio)
Conditions: HEK293 AR-UAS-bla GripTite, beta-lactamase FRET ratio, 16 h; series mostly up to 62.4 µM
Outline: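 Quantitative HTS of the Tox21 10K library in HEK293 cells bearing a stably integrated UAS-controlled beta-lactamase reporter. Compound exposure lasted 16 h at 37C. Reporter activity was detected by FRET substrate fluorescence after 2 h at room temperature.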

SMILES	outcome
O=S(=O)(Cl)c1c(Cl)cccc1Cl	inactive
O=C(O)c1cc(Cl)cc(Cl)c1O	inactive
CCC(CO)(CO)CO	inactive
O=C(Oc1ccccc1)c1ccc2ccccc2c1O	inactive
Cc1cn([C@H]2C[C@H](F)[C@@H](CO)O2)c(=O)[nH]c1=O	inactive

Target: Androgen receptor (Homo sapiens) (UniProt P10275)
Assay: qHTS assay to identify small molecule agonists of the androgen receptor (AR) signaling pathway using the MDA cell line (AID 743040; further: nearly all actives have a fitted effect of over 20% in size)
Conditions: MDA-kb2 AR-luc cells, MMTV luciferase, 16 h; series mostly up to 70.3 µM
Outline: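 Cell-based luciferase reporter: MDA-kb2, MMTV promoter (AR + GR response elements). 16 h compound exposure at 37C; ONE-Glo, 30 min RT, luminescence.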

SMILES	Potency
O=S(=O)(Cl)c1c(Cl)cccc1Cl	inactive
CN(C)CC/C=C1\c2ccccc2Sc2ccc(Cl)cc21	inactive
Nc1cccc2c(N)cccc12	inactive
CCN(CC)c1cccc(O)c1	inactive
CCCCCCCCCCCCCOS(=O)(=O)O	inactive
O=C(O)c1cc(Cl)cc(Cl)c1O	inactive
O=C(O)CCC(=O)c1ccc(-c2ccccc2)cc1	inactive
CCC(CO)(CO)CO	inactive
O=C(Oc1ccccc1)c1ccc2ccccc2c1O	inactive
Cc1cn([C@H]2C[C@H](F)[C@@H](CO)O2)c(=O)[nH]c1=O	inactive

System: not listed separately
Assay: qHTS assay to identify small molecule antagonists of the androgen receptor (AR) signaling pathway using the MDA cell line - cell viability counter screen (AID 743041; further: nearly all actives have a fitted effect of over 45% in size; further: potency means the concentration at half of the fitted maximal effect)
Conditions: MDA-kb2 viability, CellTiter-Fluor, 16 h, cells co-treated with R1881 androgen agonist; series mostly up to 70.3 µM
Outline: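 In this qHTS counter assay, fluorescence intensity after CellTiter-Fluor addition indicated viability of MDA-kb2 AR-luc cells given compounds and R1881 for 16 h at 37C.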

SMILES	Potency
C[C@@H]1C[C@H]2[C@@H]3CCC4=CC(=O)C=C[C@]4(C)[C@@]3(F)[C@@H](O)C[C@]2(C)[C@@]1(O)C(=O)COP(=O)(O)O	inactive
O=S(=O)(Cl)c1c(Cl)cccc1Cl	inactive
CCCCCCCCCCCCCCCCCC(=O)OCC(CC)CCCC (centres undefined)	inactive
CN(C)CC/C=C1\c2ccccc2Sc2ccc(Cl)cc21	27.8 µM (active)
Cc1ccc(S(=O)(=O)NC(=O)NC2CCCCC2)cc1	inactive
CC(C)(C(=O)c1cccnc1)c1cccnc1	inactive
CC(=O)OCC1=C(C(=O)O)N2C(=O)[C@@H](NC(=O)CSc3ccncc3)[C@H]2SC1	inactive
Cc1ccc(N(CCO)CCO)cc1	inactive
CCC(CO)(CO)[N+](=O)[O-]	inactive
CCN(CC)c1cccc(O)c1	inactive
CCCCCCC(O)CCCCCCCCCCC(=O)OC (centres undefined)	inactive
COc1cc(NS(=O)(=O)c2ccc(N)cc2)nc(C)n1	inactive
COc1cc(NC(C)CCCN)c2ncccc2c1 (centres undefined)	inactive
CC(C)C1CCC(C(=O)N[C@H](Cc2ccccc2)C(=O)O)CC1 (some centres undefined)	inactive
CCCCCCCCCCCCCOS(=O)(=O)O	inactive
CCCCCCC(O)CCOC(C)=O (centres undefined)	inactive
CC(=O)C(=O)CC(C)C	inactive
COC1CCC=CO1 (centres undefined)	inactive

SMILES	Potency
CC(=O)N[C@@H](Cc1ccc(O)cc1)C(=O)O	inactive
CC(=O)OCCC1CCCCC1	inactive
O=C(O)c1cc(Cl)cc(Cl)c1O	inactive
CC1C(C)(C)C2=C(C(=O)CCC2)C1(C)C (centres undefined)	inactive
CCCCCCCCCCCCCOC(=O)CCSCCC(=O)OCCCCCCCCCCCCC	inactive
Cc1c[nH]c2ccccc12	inactive
Cc1ccc(N(CC2=NCCN2)c2cccc(O)c2)cc1	inactive
CCCCCC	inactive
O=C(O)CCC(=O)c1ccc(-c2ccccc2)cc1	inactive
CCC(CO)(CO)CO	inactive
CC1=CC[C@@H]2C[C@H]1C2(C)C	inactive
CC(=O)OCC(=O)[C@@]1(OC(C)=O)[C@@H](C)C[C@H]2[C@@H]3C[C@H](F)C4=CC(=O)C=C[C@]4(C)[C@@]3(F)[C@@H](O)C[C@@]21C	inactive
O=C(Oc1ccccc1)c1ccc2ccccc2c1O	inactive
CC(C)(C)C1(CCc2ccc(Cl)cc2)CO1 (centres undefined)	inactive
CC[C@@H](CO)NCCN[C@@H](CC)CO	inactive
CCCCC(CC)COS(=O)(=O)O (centres undefined)	inactive
O=C(NC(Cc1cc(=O)[nH]c2ccccc12)C(=O)O)c1ccc(Cl)cc1 (centres undefined)	inactive
Cc1cn([C@H]2C[C@H](F)[C@@H](CO)O2)c(=O)[nH]c1=O	inactive

Target: Androgen receptor (Homo sapiens) (UniProt P10275)
Assay: qHTS assay to identify small molecule antagonists of the androgen receptor (AR) signaling pathway using the MDA cell line (AID 743042; further: nearly all actives have a fitted effect of over 55% in size)
Conditions: MDA-kb2 AR-luc, MMTV luciferase, R1881 antagonist, 16 h; series mostly up to 70.3 µM
Outline: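 MDA-kb2 cells (human breast carcinoma, stably carrying an MMTV-luciferase reporter responsive to AR and GR) were plated at 3,000 cells/well and preincubated 5 hr at 37C, then given compound plus R1881 agonist for 16 h. ONE-Glo luminescence was read.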

SMILES	Potency
O=S(=O)(Cl)c1c(Cl)cccc1Cl	inactive
CCN(CC)c1cccc(O)c1	inactive
CCCCCCCCCCCCCOS(=O)(=O)O	inactive
O=C(O)c1cc(Cl)cc(Cl)c1O	inactive
O=C(O)CCC(=O)c1ccc(-c2ccccc2)cc1	inactive
CCC(CO)(CO)CO	inactive
O=C(Oc1ccccc1)c1ccc2ccccc2c1O	inactive
Cc1cn([C@H]2C[C@H](F)[C@@H](CO)O2)c(=O)[nH]c1=O	inactive
